PubChem BioAssay AID743295 (Broad Institute, 2014)
Measured potencies and affinities stand elsewhere.

The compounds below were run against Caspase-7 (Homo sapiens) (UniProt P55210) (assay: caspase-7 enzyme inhibition, selectivity check – biochemical, DEVD-R110 fluorescence, cherry-pick, selectivity assay for caspase-6 inhibitor project, dose response (AID 743295)). Conditions: purified caspase-7, DEVD-R110 cleavage fluorescence; series mostly up to 35 µM; activity change, negative = inhibition: at the top concentration;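 active = compounds lowering caspase 7 signal with dose, half-maximal concentration at most twice the top valid dose; inconclusive = flat fit with 30 to 70% inhibition, or poor fit; inactive = the rest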.
Caspase-7 (Homo sapiens), sequence (P55210 whole entry, looked up): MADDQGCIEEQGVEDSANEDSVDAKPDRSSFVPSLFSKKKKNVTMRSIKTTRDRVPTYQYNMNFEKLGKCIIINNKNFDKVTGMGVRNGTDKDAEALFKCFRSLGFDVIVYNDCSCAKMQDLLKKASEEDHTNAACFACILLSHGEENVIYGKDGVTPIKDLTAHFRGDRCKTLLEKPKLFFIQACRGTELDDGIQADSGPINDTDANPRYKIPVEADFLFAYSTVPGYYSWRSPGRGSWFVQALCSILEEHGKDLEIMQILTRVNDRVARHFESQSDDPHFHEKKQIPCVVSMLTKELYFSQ

Activity change, negative = inhibition, inactive:
O=C(Nc1ccc2nc3n(c(=O)c2c1)CCCCC3)c1c(F)ccc([N+](=O)[O-])c1F -6.37%
COCCN(C(=O)COC(=O)c1cc2c(s1)CCC2)c1c(N)n(Cc2ccccc2)c(=O)[nH]c1=O -2.08%
O=C(COC(=O)c1ccc([N+](=O)[O-])s1)Nc1ccc(F)cc1 1.2%
COc1cc(-c2ccc(Nc3ccccc3C(=O)O)c(OC)c2)ccc1Nc1ccccc1C(=O)O -1.45%
CCCc1nc2c(=O)n(C)c(=O)nc-2n(C)n1 -4.87%
COc1cc(NC(=O)COC(=O)c2ccc([N+](=O)[O-])s2)cc(OC)c1OC -7.83%
Nc1ccc(Nc2ccccc2)c(S(=O)(=O)O)c1 -8.06%
Oc1cc(NCCc2cccnc2)cc2cccnc12 0.565%
Cc1ccc(S(=O)(=O)Nc2csc(C)c2C(=O)O)cc1 -10.4%
CNS(=O)(=O)c1cccc(C(=O)OCC(=O)N2c3ccccc3NC(=O)C2(C)C)c1 -6.61%
Cc1cc(C=O)c(C)n1-c1cc(C(=O)O)cc(C(=O)O)c1 -6.4%
Cc1c(CCC(=O)O)c(=O)oc2c(C)c(OCc3ccccc3Cl)ccc12 11.5%
C/C(CC(=O)N1CCCC1)=N\NC(=O)c1cc2ccccc2cc1O -3.45%
Nc1cc(S(=O)(=O)O)cc([N+](=O)[O-])c1O -11.1%
CO[C@H]1CN(C)C(=O)c2cc(NC(C)=O)ccc2OC[C@@H](C)N(C(=O)CC2CC2)C[C@H]1C -17.6%
O=C(O)Cc1ccc(-n2cccc2)cc1 -8.97%
O=P(c1ccccc1)(c1ccccc1)c1cc(S(=O)(=O)O)ccc1O 0.949%
Cn1cnnc1SCC(=O)Nc1ncc([N+](=O)[O-])s1 11.3%
CCOC(=O)[C@H](Cc1c[nH]c2ccccc12)NC(=O)CN=[N+]=[N-] 2.34%
